Measured values from PubChem BioAssay (NCI).
This is part of a sample that, as a whole, favours compounds with a hit. Of some 83,000 tested, about 20% had one in any assay.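 The endpoint reported here, percent growth, reads 100 for growth as untreated, 0 for no net growth and -100 for all cells dead.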 Unmarked numbers belong to inactive results. Active and inactive are the calls of the source. Rule for the calls: active = growth percent below 10; inactive = the rest.

Key:
Experiment in all cases: NCI-60 one-dose screen, 48 h (100 = growth as untreated, 0 = no growth, -100 = all killed)
SK-MEL-2 melanoma = conditions: 10 µM unless noted
EKVX NSCLC = conditions: 10 µM unless noted
SN12C renal = conditions: 10 µM unless noted
UO-31 renal = conditions: 10 µM unless noted
TK-10 renal = conditions: 10 µM unless noted
ACHN renal = conditions: 10 µM unless noted
CAKI-1 renal = conditions: 10 µM
A498 renal = conditions: 10 µM unless noted
CCRF-CEM leukemia = conditions: 10 µM unless noted
MOLT-4 leukemia = conditions: 10 µM unless noted
OVCAR-8 ovarian = conditions: 10 µM unless noted
OVCAR-5 ovarian = conditions: 10 µM unless noted
OVCAR-4 ovarian = conditions: 10 µM unless noted
SK-OV-3 ovarian = conditions: 10 µM unless noted
IGROV1 ovarian = conditions: 10 µM unless noted
OVCAR-3 ovarian = conditions: 10 µM unless noted
HS 578T breast = conditions: 10 µM unless noted
NCI/ADR-RES ovarian = conditions: 10 µM unless noted
SR leukemia = conditions: 10 µM unless noted
RPMI-8226 leukemia = conditions: 10 µM unless noted

Row | Compound | growth (SK-MEL-2 melanoma) | growth (EKVX NSCLC) | growth (SN12C renal) | growth (UO-31 renal) | growth (TK-10 renal) | growth (ACHN renal) | growth (CAKI-1 renal) | growth (A498 renal) | growth (CCRF-CEM leukemia) | growth (MOLT-4 leukemia) | growth (OVCAR-8 ovarian) | growth (OVCAR-5 ovarian) | growth (OVCAR-4 ovarian) | growth (SK-OV-3 ovarian) | growth (IGROV1 ovarian) | growth (OVCAR-3 ovarian) | growth (HS 578T breast) | growth (NCI/ADR-RES ovarian) | growth (SR leukemia) | growth (RPMI-8226 leukemia)
1 | O=C(Nc1ccc(-c2nc(-c3cccc(O)c3)c(-c3ccnc(Br)c3)[nH]2)cc1)c1ccccc1 | 10.3% | 26.7% | 35% | 1.13% (active) | 49% | 16.5% | 11.3% | -11.4% (active) | 3.66% (active) | -15.8% (active) | 24.3% | 57.7% | 35% | -5.97% (active) | 25.6% | 31.6% | -24.1% (active) | 57.6% |  | 
2 | CCOC(=O)Nc1ccc(-c2nc(-c3cccc(O)c3)c(-c3ccnc(Br)c3)[nH]2)cc1 | 34.4% | 44.2% | 44.7% | 31.3% | 41.9% | 36.5% | 27.3% | 49.4% |  | 2.17% (active) | 10.7% | 85% | 13.6% | 41.2% | 33% | 14.6% | -2.07% (active) | 63.5% | 9.74% (active) | 
3 | Nc1ccc(-c2nnc(SCc3ccc(O)c4ncccc34)n2-c2ccccc2)cc1 | 12.4% | 30% | 5.29% (active) | 4.44% (active) | 25.3% | 12.4% | 12.9% | 15.8% | 20.7% | 29.5% | 12.5% | 34.4% |  | 8.19% (active) | 14.3% | 19.2% | 5.08% (active) | 45.2% |  | 11.6%
4 | N/C(=N\c1nc2ccc([N+](=O)[O-])cc2s1)C(Cl)(Cl)Cl | 120% | 52% | 79.7% | 43.8% | 78.3% | 9.8% (active) | 31.4% | 32.6% |  | 77% | 73.5% | 84.1% | 67.9% | 82.6% | 65.1% | 47.4% | 79.9% | 73.4% | 57.7% | 38.9%
5 | NC(=O)C(=Cc1ccc(Cl)cc1)C(N)=O | 87.3% | 59.8% | 45.3% | 57.6% | 67.9% | 59.4% | 49.2% |  | 57% | 74.6% | 65.6% | 78.2% | 62.3% | 117% | 59.1% | 52% | 89.7% | 57.1% | 53.3% | 41.9%
6 | Fc1ccc(-c2cc3nc(C(Cl)Cl)nc(-c4cccs4)n3n2)cc1 | 87.7% | 6.21% (active) | 64.5% | 40.6% | 7.64% (active) | -19.9% (active) | -20.4% (active) | -20.7% (active) |  | 65.4% | 24% | 9.21% (active) | 29.8% | 32% | 61.2% | -26.2% (active) | -5.63% (active) | 5.56% (active) | 83.8% | -3.54% (active)
7 | CCn1c2ccc(/C=N/OCCCN(C)C)cc2c2cc(/C=N/OCCCN(C)C)ccc21 | 125% | 48.6% | 63.6% | -90.4% (active) | 132% | -15.5% (active) | -16.5% (active) | 54.1% |  | 0.746% (active) | -5.7% (active) | 31.1% | 52.7% |  | -52.8% (active) |  | 73.8% | 9.38% (active) | -40.8% (active) | -15.9% (active)
8 | COc1cc(/C=N/n2cnc3oc(-c4ccccc4)cc3c2=N)cc(CN2CCN(C)CC2)c1O | 113% | 99.3% | 80.4% | 74% | 113% | 83.1% | 73.3% | 72.2% |  | 76.4% | 93.9% | 105% | 97.7% | 91.3% | 61.7% | 110% | 68% | 98.7% | 35.2% | 95.8%
9 | COc1ccc(Cn2cc3c(c2-c2ccccc2)CCCc2cnoc2-3)cc1 | 80.2% | 69.2% | 79.8% | 57.1% | 91.8% | 58.9% | 46.1% |  | 61.3% | 61.7% | 78.8% | 80.7% | 90.2% | 83.7% | 51.5% | 22% | 64.9% | 29.8% | 21.1% | 59.8%
10 | O=C(CSc1nnc(-c2cccs2)n1-c1ccccc1)Nc1ccc(F)cc1 | 110% | 90.9% | 95.5% | 59.1% | 108% | 90.9% | 87.3% | 84.7% |  | 85.6% | 93.5% | 97.3% | 96.4% | 82.5% | 95.4% |  | 91.8% | 90.7% | 71.6% | 105%
11 | COc1cc(CNC(=O)/C=C/c2ccccc2)ccc1OCC(=O)NO | 99.6% | 95.2% | 95.8% | 81.8% | 102% | 93.3% | 91.4% |  | 105% | 95.7% | 98.2% | 102% | 108% | 98.9% | 98.1% | 104% | 109% | 96.1% | 97% | 102%
12 | C/C(=N/Nc1nc(N/N=C(/C)c2ccc([N+](=O)[O-])cc2)nc(N2CCOCC2)n1)c1ccc([N+](=O)[O-])cc1 | 96.4% | 68.1% | 73.7% | 80.8% | 127% | 66.1% | 77.9% |  | 61.6% | 78.9% | 63.6% | 95.5% | 77.6% | 113% | 93.8% | 88.4% | 78.7% | 68.7% | 113% | 64.7%
13 | O=C(Cn1cc(CN2C(=O)c3ccc([N+](=O)[O-])cc3C2=O)nn1)Nc1ccc(F)cc1Cl | 101% | 97.7% | 101% | 81.3% | 91.2% | 96.9% | 89.9% | 85.8% | 95.6% | 108% | 96.8% | 102% | 106% | 89.7% | 100% |  | 111% | 98.3% |  | 100%
14 | COc1ccc(-c2cc(-c3cccc4ccccc34)n3c(n2)nc2ccccc23)cc1 | 79.1% | 74.9% | 36.9% | 29% | 43% | 19.7% | 21% | 41.5% | 9.05% (active) | 2.23% (active) | 42.1% | 81.1% | 64.8% | 58.4% | 48.7% |  |  | 54.2% |  | 32.7%
15 | CCN(CC)CCN1C(=O)c2c(c3c4cccnc4[nH]c3c3ccc4ccccc4c23)C1=O | 107% | 89% | 71.9% | 53.2% | 121% | 35.9% | 46.5% | 77.3% | 21.9% | 12.8% | 62.3% | 111% | 102% | 64.4% | 55% |  | 109% | 55.5% |  | 73.1%
16 | CC(C)N=C(N/C(N)=N/c1nc2ccccc2s1)NC(C)C | 107% | 67.6% | 45.6% | 46.4% | 80.6% | 55.4% | 45.2% | 72.8% |  | 55.2% | 67.2% | 60.8% | 93.6% | 83.4% | 39.6% | 104% | 75.9% | 63.7% | 49.5% | 42.7%
